# From PubChem BioAssay AID504332 (National Center for Advancing Translational Sciences (NCATS), 2011)
# Hit rate of the full screen: of about 350,000 compounds, about 31,000 (8.9%) were called active. Inconclusive results (about 15%) are left out. The entries come from a sample that favours actives as a whole. Unmarked numbers belong to inactive results. Calls follow the shape of the dose curve; as a rule, active = well fitted inhibition curve with a large enough effect; inconclusive = small, poorly fitted or top-dose-only effect; inactive = no such curve, though single readings can be large or run the other way.
# Target: Histone-lysine N-methyltransferase EHMT2 (Homo sapiens) (UniProt Q96KQ7)
# Sequence (Q96KQ7 913-1193 limits assumed): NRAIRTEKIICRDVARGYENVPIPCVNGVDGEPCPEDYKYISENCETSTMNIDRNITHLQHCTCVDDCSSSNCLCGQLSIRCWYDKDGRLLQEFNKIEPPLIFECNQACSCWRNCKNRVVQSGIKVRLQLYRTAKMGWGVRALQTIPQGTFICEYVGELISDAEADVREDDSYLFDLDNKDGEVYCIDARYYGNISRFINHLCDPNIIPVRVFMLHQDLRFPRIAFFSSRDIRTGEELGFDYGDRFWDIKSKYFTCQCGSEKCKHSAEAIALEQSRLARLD
# Test: qHTS Assay for Inhibitors of Histone Lysine Methyltransferase G9a; also: nearly all actives have a fitted effect of over 75% in size
# Conditions: G9a H3K9 monomethylation, AlphaScreen, 2 h; series mostly up to 59 µM; activity, negative = inhibition: at the top concentration
# Outline: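 AlphaScreen read-out: biotin-H3K9 peptide (500 nM) methylation by 20 nM enzyme with 20 uM SAM, 2 h at room temperature after 15 min compound preincubation; anti-monomethyl H3K9 antibody plus donor/acceptor beads, 10 min dark.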
# % is scaled to controls: 0 for no effect and ±100 for the full control effect; potency is read from the fitted curve at half-maximal effect.
SMILES,Potency,"activity, negative = inhibition"
O=C(Cn1nnc(-c2ccc(CN3CCOCC3)cc2)n1)NC1CCCCC1,–,10.1% [at 12.7 µM]
O=C(NCCNc1ccccc1[N+](=O)[O-])c1ccccc1F,–,2.67%
COC(=O)c1cc(S(=O)(=O)N2CCN(c3cc(Cl)ccc3C)CC2)c[nH]1,–,-11.2%
COc1cc2nc(SCC(=O)Nc3ccccc3F)n3nc(-c4ccccc4)nc3c2cc1OC,–,-29.1%
COc1ccc(-n2nc(C(=O)NCCc3ccc(Cl)cc3)c3c4ccccc4n(C)c3c2=O)cc1Cl,–,3.47%
COc1ccc(NC(=O)CCN2C(=O)/C(=C/c3ccc4c(c3)OCO4)SC2=S)cc1,–,7.02% [at 12.7 µM]
Cc1ccc(OC(=O)CCC(=O)Nc2ccc(Br)cc2)cc1,–,4.61%
CCOC(=O)c1sc(NC(=O)CSc2ncccn2)c(C#N)c1C,–,-13.3% [at 12.7 µM]
CCC(=O)c1ccc(OCC(=O)Nc2ccc(N3CCCCC3)cc2)cc1,–,13.1% [at 12.7 µM]
Cc1cccc(NC(=O)CSc2nc3c([nH]c4ccccc43)c(=O)n2-c2cc(C)cc(C)c2)c1,–,2.1%
Cc1cc(C)n(CCNS(=O)(=O)c2ccc(Cl)cc2)n1,–,-7.54% [at 0.501 µM]
O=C(C1CCN(S(=O)(=O)c2cnc[nH]2)CC1)N1CCN(Cc2ccc3c(c2)OCO3)CC1,–,-12% [at 12.7 µM]
Cc1cc(N2CCN(S(=O)(=O)c3ccc(C)c(C)c3)CC2)c2ccccc2n1,–,22.6% [at 12.7 µM]
O=C1CN(C(=O)COC(=O)C2CC(=O)N(Cc3ccco3)C2)c2ccccc2N1 (stereo not drawn),50.1 µM (active),–
CCc1nnc(NC(=O)CSc2nc3c(c(=O)n2-c2ccccc2OC)SCC3)s1,–,-12.8% [at 12.7 µM]
COc1ccccc1N1CCN(C(CNC(=O)C(=O)NCc2ccc(C)cc2)c2cccnc2)CC1 (stereo not drawn),–,-1.43%
COc1ccc(Cl)cc1NC(=O)CNc1ccccc1F,79.4 µM (active),–
C[N+](C)(C)CCNC(=O)c1cc[n+](Cc2ccccc2)c(/C=N/O)c1,10 µM (active),–
O=[N+]([O-])c1ccc(N/N=C/c2ccccc2)cc1,–,-4.27% [at 102 µM]
CCc1ccc(NC(=O)CSc2nc3c([nH]c4ccccc43)c(=O)n2-c2cccc(OC)c2)cc1,–,-2.08%
COc1cccc(OCc2nnc3n2N=C(c2ccccc2)C(CC(=O)O)S3)c1 (stereo not drawn),44.7 µM (active),–
Cc1ccc(CSc2oc(-c3cccs3)nc2S(=O)(=O)c2ccc(C)cc2)cc1,–,-0.9%
COc1ccc(CNC(=O)c2cc3c(-c4ccccc4F)nn(C)c3s2)c(OC)c1,–,3.86%
Cc1ccc(CSc2nc(-c3ccccc3)c(C#N)c(=O)[nH]2)cc1,–,16.7% [at 2.33 µM]

SMILES,Potency,"activity, negative = inhibition"
Cc1ccc2nc(CNC(=O)c3ccccc3)[nH]c2c1,–,-1.03%
COc1ccc(-c2ccc(CCC(=O)O)n2-c2ccc(O)cc2)cc1,31.6 µM (active),–
COc1ncnc2c1N=C1CC(C)(C)CC(N)=C1S2,3.16 µM (active),–
O=c1oc2c(CN3CCCCC3)c(O)ccc2c2c1CCCCC2,–,0.621% [at 102 µM]
COc1cccc2[nH]c(C(=O)NCCc3ccccc3)cc12,–,21.5% [at 102 µM]
COc1ccccc1-c1sc2ccccc2c1-c1ccc(C(C)=O)cc1,–,226% [at 102 µM]
CCOc1ccccc1NC(=O)COc1ccc(S(=O)(=O)N2CCCC2)cc1,–,32.9% [at 102 µM]
O=c1cc(N2CCN(Cc3ccccc3)CC2)c(-c2ccccc2)n[nH]1,–,88.4%
Cc1cc(NC(=O)CSc2nc(C(C)C)nc3sc4c(c23)CCC(C)C4)no1 (stereo not drawn),1 µM (active),–
O=C(Nc1ccc(OC(F)(F)F)cc1)C1CCCN(S(=O)(=O)c2ccc(Br)s2)C1 (stereo not drawn),–,14.2%
COC(=O)c1ccc(CSc2ccc3nnc(-c4ccccc4)n3n2)o1,–,-17.6%
O=C(c1ccc(Cl)nc1)N1CCN(S(=O)(=O)c2ccc3c(c2)OCCO3)CC1,–,-21.6% [at 12.7 µM]
Cc1ccc(C)c(NC(=S)NCC(c2cccnc2)N2CCOCC2)c1 (stereo not drawn),–,2.92% [at 102 µM]
COc1ccc(/C=C(\C#N)C(=O)OCC(=O)N(C)C2CCS(=O)(=O)C2)cc1 (stereo not drawn),–,1.94% [at 102 µM]
CCc1ccccc1NC(=O)N1CCC2(CC1)Oc1ccccc1C(=O)N2Cc1ccccc1F,–,-23.1%
O=C(NCCN1CCOCC1)c1ccc2c(c1)ncn2C1CCCC1,–,-47.7% [at 102 µM]
O=C(CSc1nc(=O)n2ccccc2n1)Nc1ccc2c(c1)OCCO2,–,-11.1% [at 102 µM]
CC(C)C(=O)Nc1oc(-c2ccccc2)cc1C#N,–,3.52% [at 102 µM]
Cc1ccc(CSc2nc3cccnc3n2Cc2ccc(C(=O)NC3CC3)cc2)cc1,–,10.3%
O=C(c1ccco1)N1CCC2(CC1)CCN(c1ncccn1)CC2,–,4.8% [at 12.7 µM]
COCCNC(=S)Nc1cc(S(=O)(=O)N2CCOCC2)ccc1N1CCCCC1,2 µM (active),–
CC(=O)N1c2ccc(S(=O)(=O)N3CCCC(C(=O)NCc4ccc(Cl)cc4)C3)cc2CC1C (stereo not drawn),–,10.1%
CCn1c(CNS(=O)(=O)c2ccc(Cl)cc2)n[nH]c1=S,28.2 µM (active),–
CCCc1ccc(-c2csc(NC(=O)Cc3cccs3)n2)cc1,–,-17.3% [at 102 µM]
